# Laboratory results as given in PubChem BioAssay AID624330 (Southern Research Specialized Biocontainment Screening …, 2012).
# Among all 340,000 compounds or so, about 2,100 (0.62%) were called active.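 Rule for the calls: active = first-screen hits whose inhibition reached a set limit at any dose in the follow-up dose series; inconclusive = inhibition above the set first-screen limit but never retested; inactive = the rest.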 A selection follows. Entries with a potency or affinity are not part of this list.
# Target: Rac GTPase-activating protein 1 (Homo sapiens) (UniProt Q9H0H5)
# Sequence (Q9H0H5 whole entry, looked up): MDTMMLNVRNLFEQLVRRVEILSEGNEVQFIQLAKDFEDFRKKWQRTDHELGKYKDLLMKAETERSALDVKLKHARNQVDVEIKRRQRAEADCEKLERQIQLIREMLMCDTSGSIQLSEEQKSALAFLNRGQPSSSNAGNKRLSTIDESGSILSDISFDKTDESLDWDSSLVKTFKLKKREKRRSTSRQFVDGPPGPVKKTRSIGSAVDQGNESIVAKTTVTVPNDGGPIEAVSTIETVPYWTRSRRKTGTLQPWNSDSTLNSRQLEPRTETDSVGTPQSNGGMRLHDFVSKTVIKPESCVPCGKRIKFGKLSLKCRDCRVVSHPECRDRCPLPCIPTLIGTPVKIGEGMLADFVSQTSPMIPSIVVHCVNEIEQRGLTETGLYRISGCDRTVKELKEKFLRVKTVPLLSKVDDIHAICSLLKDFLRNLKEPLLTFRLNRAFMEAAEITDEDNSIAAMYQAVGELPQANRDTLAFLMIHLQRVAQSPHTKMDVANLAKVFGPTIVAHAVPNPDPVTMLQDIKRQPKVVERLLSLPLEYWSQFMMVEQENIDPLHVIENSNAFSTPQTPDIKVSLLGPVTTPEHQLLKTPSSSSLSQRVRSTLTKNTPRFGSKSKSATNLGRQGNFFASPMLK
# Assay: MgcRacGAP GTPase-activating activity inhibitors, confirmation, biochemical, ADP Hunter fluorescence, primary and confirmatory (AID 624330);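 note: fluorescence reports GDP produced by GAP-driven GTP hydrolysis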
# Details: MgcRacGAP-stimulated Rac1 GTP hydrolysis, at 30 µM, stronger effect = higher value, GST-tagged Rac1 F28L mutant substrate
row,SMILES,inhibition
1,Cc1cc(C)n2c(SCC(=O)Nc3ccccc3C#N)nnc2n1,2.29% (inactive)
2,COc1ccc(CCN2CCCn3c2nc2c3c(=O)[nH]c(=O)n2C)cc1OC,6.67% (inactive)
3,CCC1(NC(C)=O)CC2CC1CC2NC(C)=O (centres undefined),1.95% (inactive)
4,CCCC(C)NC(=O)COC(=O)c1ccccc1SCC(=O)NC(C)CCC (centres undefined),2.85% (inactive)
5,Cc1ccc(P(=O)(O)c2ccc(C)cc2)cc1,8.6% (inactive)
6,Cc1ccccc1OCCCN1CCCC1,26.5% (inactive)
7,Cc1ccc(OCCCCN2CCCCC2)c(C)c1,2.28% (inactive)
8,Cc1ccc(OCCN2CCCCCC2)c(C)c1,10.9% (inactive)
9,Cc1ccccc1OCCOCCN1CCCCCC1,-5.57% (inactive)
10,CC1CCCN(C(=O)C2CCN(Cc3ccc4c(c3)OCO4)CC2)C1 (centres undefined),5.33% (inactive)
11,COc1ccc(C(=O)Nc2c(C(C)(C)C)nn(C)c2C(C)(C)C)cc1,10.2% (inactive)
12,CCOC(=O)C1CCN(S(=O)(=O)c2ccc(Cl)cc2)CC1,4.24% (inactive)
13,Cc1sc2nc(CSc3ccccc3)nc(N3CCN(C)CC3)c2c1C,7.15% (inactive)
14,CCOC(=O)c1sc2nc(CSc3ccccc3)nc(N3CCC(C(N)=O)CC3)c2c1C,-5.99% (inactive)
15,C=CCOc1ccc(/C(CC)=N/O)cc1OC,3.46% (inactive)
16,COc1cc(C(=O)OCCN2CCCCC2)ccc1O,21.2% (inactive)
17,COc1cc(C(=O)C(=O)c2ccc(O)c(OC)c2)ccc1O,13.4% (inactive)
18,CC/C(=N\O)c1ccc(OC)c(OC)c1,8.04% (inactive)
19,COc1ccc(C(=O)Nc2ccc(Oc3nc(C)nc4sc(-c5ccccc5)cc34)cc2)cc1OC,2.99% (inactive)
20,CC(C)(C)NC(=O)C(c1ccc(O)cc1)N(C(=O)CCC(=O)Nc1nccs1)c1cccc(F)c1 (centres undefined),8.98% (inactive)
21,COc1ccc(/C=N/n2c(-c3cc(C)[nH]n3)n[nH]c2=S)cc1,21.4% (inactive)
22,COc1cc(/C=N/n2c(C)nnc2C)cc(OC)c1OC,3.62% (inactive)
23,COc1cc(/C=N/n2c(-c3ccccc3)n[nH]c2=S)cc(OC)c1OC,14.2% (inactive)
24,COc1cc(/C=N/N2CCCCC2)cc(OC)c1O,17.9% (inactive)

row,SMILES,inhibition
1,O=C(COc1ccc(Cl)cc1)Nc1ccc(C(=O)NCc2cccnc2)cc1,9.05% (inactive)
2,COc1ccc(NC(=O)c2cccc3ccccc23)cc1OC,-23.3% (inactive)
3,O=C(O)CCS(=O)(=O)c1ccccc1Cl,-0.02% (inactive)
4,COc1cccc(N(CC(=O)N2CCN(C)CC2)S(=O)(=O)c2ccc(C)cc2)c1,-2.09% (inactive)
5,Cc1ccc(S(=O)(=O)N2CCN(c3ccc(C(=O)N4CCOCC4)cc3[N+](=O)[O-])CC2)cc1,3.02% (inactive)
6,CC(=O)Nc1nonc1NC(=O)CSc1ncn[nH]1,1.36% (inactive)
7,CCOC(=O)C1C(=O)N(C(=O)c2ccc(OC)cc2)CC1c1ccccc1 (centres undefined),3.29% (inactive)
8,O=C(C[C@@H]1C/C=C\C[C@H](NC(=O)OCC2c3ccccc3-c3ccccc32)C(=O)OC[C@H]2CCCN2C1=O)NCCO,5.33% (inactive)
9,O=C(N/N=C\c1cccnc1)c1ccc(Cl)cc1Cl,8.54% (inactive)
10,COc1ccc(/C=C(/C(=O)c2ccc(Cl)cc2Cl)n2cncn2)cc1,11.7% (inactive)
11,CC(C)/C=C(/C(=O)c1ccc(Cl)cc1Cl)n1cncn1,7.69% (inactive)
12,CN(C)c1ccc(/C=C(/C(=O)c2ccc(Cl)cc2Cl)n2cncn2)cc1,3.83% (inactive)
13,CCN(CC(=O)NCc1cccs1)C(=O)c1cccc(S(=O)(=O)N2CC(C)OC(C)C2)c1 (centres undefined),-2.83% (inactive)
14,O=C(Cn1ncc2c1-c1ccccc1OC2)N1CCc2ccccc21,2.35% (inactive)
15,CCCCOc1ccc(C(=O)N/C(=C/C=C/c2ccccc2)C(=O)NCCCO)cc1,12.1% (inactive)
16,O=S1c2ccccc2Nc2ccccc21,18.2% (inactive)
17,COC(=O)/C(C#N)=C1/C=Cc2ccccc2N1,-5.37% (inactive)
18,O=C(Cn1cc(C(=O)C(F)(F)F)c2ccccc21)Nc1ccccc1F,13.4% (inactive)
19,O=C(O)C1(C(=O)O)CCCC1,1.88% (inactive)
20,O=C(CCCCO)CCCCCCCC[C@H]1N[C@H](CO)[C@H](O)[C@@H]1O[C@@H]1O[C@H](CO)[C@@H](O)[C@H](O)[C@H]1O,6.38% (inactive)
21,NC[C@H]1O[C@H](O[C@H]2[C@H](O)[C@@H](O[C@H]3O[C@H](CO)[C@@H](O)[C@H](N)[C@H]3O)[C@H](N)C[C@@H]2N)[C@H](N)C[C@@H]1O,6.29% (inactive)
22,Cc1ccc(S(=O)(=O)N2CCN(C(=O)c3ccc(N4CCCCC4)c([N+](=O)[O-])c3)CC2)cc1,6.99% (inactive)
23,COCCCC1CCN(C(=O)C2CCC(=O)N(Cc3cccc(F)c3)C2)CC1 (centres undefined),7.1% (inactive)
24,O=S(=O)(/C(=C/c1ccc(C(F)(F)F)cc1)c1nc2ccccc2[nH]1)c1ccccc1,4.87% (inactive)

row,SMILES,inhibition
1,Cc1cccc2c(N)c3c(nc12)CCCC3 (tested in a mixture with another compound),16.8% (inactive)
2,CN1CCc2c1nc1ccccc1c2N (tested in a mixture with another compound),13.1% (inactive)
3,COc1ccc(CNC(=O)Cn2cc3c(n2)CCCCC3)cc1,7.34% (inactive)
4,O=C1OC(c2ccccc2)=N/C1=C\N1CCCCC1,-1.27% (inactive)
5,O=C1OC(c2ccccc2)=C/C1=C/N1CCCCC1,30.7% (inactive)
6,CCN(C(=O)c1c(C)noc1C)c1c(N)n(Cc2ccccc2)c(=O)[nH]c1=O,5.68% (inactive)
7,CCn1c(=O)c(C(=O)NCc2ccc(F)cc2)c(O)c2ccccc21,10.4% (inactive)
8,CSc1ccc(C#N)cc1NC(=O)c1ccc(Cl)cc1Cl,7.34% (inactive)
9,NC1=NC(=O)/C(=C\c2cccs2)S1,-1.57% (inactive)
10,NC1=NC(=O)/C(=C/c2cccs2)S1,4.92% (inactive)
11,CCCn1c(N)c(C(=O)CSc2nnc(-c3cccs3)n2C2CC2)c(=O)[nH]c1=O,1.21% (inactive)
12,O=C(CCN1CCN(c2ccccc2)CC1)NNC(=O)c1ccccc1,10.2% (inactive)
13,Cc1ccc(NS(=O)(=O)c2cc(N)ccc2Cl)c(C)c1,11.7% (inactive)
14,CNS(=O)(=O)c1cc(N)ccc1C,5.24% (inactive)
15,Cc1cc(C)cc(NC(=S)N2CCCC2)c1,4.82% (inactive)
16,Clc1ccc(NNc2ccnc3cc(Cl)ccc23)cc1,6.46% (inactive)
17,C/C(=N/Nc1ccnc2cc(Cl)ccc12)c1ccc(N)cc1,18.6% (inactive)
18,C/C(=N/Nc1ccnc2cc(Cl)ccc12)c1ccc(O)cc1,18.6% (inactive)
19,Oc1ccc(/C=N/Nc2ccnc3cc(Cl)ccc23)c(O)c1O,15.3% (inactive)
20,Clc1ccc2c(N/N=C/c3ccc(Br)cc3)ccnc2c1,7.12% (inactive)
21,CC(=O)c1ccc(N2CCN(c3ccnc4cc(Cl)ccc34)CC2)cc1,1.01% (inactive)
22,COc1ccc(N2CCN(c3ccnc4cc(Cl)ccc34)CC2)cc1,13.2% (inactive)
23,CCOc1ccc(Nc2ccnc3cc(Cl)ccc23)cc1,6.93% (inactive)
24,CN(C)CCNC(=O)NC(=O)c1ccc(Cl)cc1,7.5% (inactive)

row,SMILES,inhibition
1,CCOCCCNC(=S)Nc1ccc2nc3n(c(=O)c2c1)CCCCC3,-1.06% (inactive)
2,CC(C)C(=O)N1CCN(CCN2C(=O)c3cccc4cccc(c34)C2=O)CC1,12.5% (inactive)
3,COC(=O)c1c(C)[nH]c(C(=O)C(C)OC(=O)c2ccco2)c1C (centres undefined),5.7% (inactive)
4,Cc1ccc(N(C(C)C(=O)Nc2ccccc2C(=O)N2CCOCC2)S(C)(=O)=O)cc1C (centres undefined),10.3% (inactive)
5,O=C1c2ccccc2C(=O)c2[nH]c(=O)[nH]c21,8.15% (inactive)
6,COCCNC(=S)NNc1ccc(Cl)c(C(=O)O)c1,7.21% (inactive)
7,CCOC(=O)c1c(N2C(=O)Nc3ccccc3N2O)sc2c1CCCCC2,14.2% (inactive)
8,CC1(C(=O)O)CCC(C(N)=O)C1(C)C (centres undefined),5.23% (inactive)
9,O=C(O)C1OC2OC3(CCCCC3)OC2C2OC3(CCCCC3)OC12 (centres undefined),-5.5% (inactive)
10,CC(=O)Nc1ccc(NC(=O)C(=O)c2cn(CC(=O)N3CCCC3)c3ccccc23)cc1,4.85% (inactive)
11,Cc1cc(C)n2ncc(C(=O)NCc3ccccc3)c2n1,0.67% (inactive)
12,COc1cc(/C=N/NC(=S)Nc2cccc(S(=O)(=O)N(C)C)c2)cc(OC)c1O,-1.97% (inactive)
13,COc1ccc(/C=N/NC(=S)Nc2cccc(C(=O)O)c2)cc1OC,-9.15% (inactive)
14,COc1cc(/C=N/NC(=S)Nc2cccc(C(=O)O)c2)cc(OC)c1OC,7.41% (inactive)
15,CN(C)S(=O)(=O)c1cccc(NC(=S)N/N=C/c2cccc(O)c2)c1,2.96% (inactive)
16,CCOC(=O)N1CCN(c2c(N3CCN(c4ccccc4OC)CC3)c(=O)c2=O)CC1,8.07% (inactive)
17,O=C(COC(=O)c1ccc(Cl)c(S(=O)(=O)N2CCCCC2)c1)NCc1ccco1,5.55% (inactive)
18,CCC(C)NS(=O)(=O)c1ccc(OCC(=O)Nc2ccc(F)cc2F)cc1 (centres undefined),4.64% (inactive)
19,CCCOc1ccc(/C(O)=C2/C(=O)C(=O)N(CCCn3ccnc3)C2c2ccco2)cc1 (centres undefined),7.22% (inactive)
20,COc1ccc(NC(=O)CN(c2cc(C)cc(C)c2)S(=O)(=O)c2c(C)n[nH]c2C)cc1,6.02% (inactive)
21,C=CCc1cc(Cl)ccc1OCCN1CC(C)OC(C)C1 (centres undefined),26.3% (inactive)
22,C=CCc1ccc(OCCCCN2CC(C)OC(C)C2)c(OC)c1 (centres undefined),16.2% (inactive)
